Assay results from the supplement of paper PMC3334620.
Over roughly 33,000 sequences, “E-score (-0.5 to 0.5)” has its median near -0.011; the highest 2% begin near 0.28. Many of the other results were omitted from the sample, so the highest values are more common in it than they were.

Each sequence was assayed against T1, Gcr1 (UniProt P07261) (assay: PBM E-score (8-mer binding enrichment) (E-score (-0.5 to 0.5)); higher = stronger / more preferred TF binding). Settings: protein concentration: 100 nM; construct: GST-full length.
T1 sequence: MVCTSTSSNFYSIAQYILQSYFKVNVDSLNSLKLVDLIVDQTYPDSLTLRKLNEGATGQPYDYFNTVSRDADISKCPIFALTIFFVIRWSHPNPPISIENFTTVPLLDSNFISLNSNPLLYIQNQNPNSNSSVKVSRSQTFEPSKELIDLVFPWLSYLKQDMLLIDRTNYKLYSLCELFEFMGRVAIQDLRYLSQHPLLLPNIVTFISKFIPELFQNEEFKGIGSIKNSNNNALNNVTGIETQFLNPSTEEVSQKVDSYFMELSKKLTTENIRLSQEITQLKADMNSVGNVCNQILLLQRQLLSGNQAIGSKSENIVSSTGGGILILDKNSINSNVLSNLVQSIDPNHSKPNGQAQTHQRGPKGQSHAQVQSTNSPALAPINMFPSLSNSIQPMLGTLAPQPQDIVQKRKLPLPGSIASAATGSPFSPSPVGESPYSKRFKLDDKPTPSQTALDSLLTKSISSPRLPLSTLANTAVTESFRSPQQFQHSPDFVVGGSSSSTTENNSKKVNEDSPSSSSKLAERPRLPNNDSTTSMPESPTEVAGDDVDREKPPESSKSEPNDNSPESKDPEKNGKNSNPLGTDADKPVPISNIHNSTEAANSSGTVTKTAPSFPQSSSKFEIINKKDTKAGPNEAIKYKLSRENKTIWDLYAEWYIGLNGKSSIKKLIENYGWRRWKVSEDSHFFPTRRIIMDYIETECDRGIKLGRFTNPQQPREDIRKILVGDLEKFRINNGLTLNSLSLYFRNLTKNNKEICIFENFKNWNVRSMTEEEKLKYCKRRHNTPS
Protocol: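 Universal 'all 10-mer' protein binding microarrays (Agilent AMADID 015681) probed with GST-tagged S. cerevisiae TFs (full-length or DBD) made by in vitro transcription/translation (PURExpress), about 100-200 nM. Bound TF was detected with fluorescent anti-GST. Each ungapped 8-mer (which stands for itself and its reverse complement) is scored by the PBM enrichment score (E-score), a modified Wilcoxon-Mann-Whitney statistic from -0.5 to +0.5, computed with the Universal PBM Analysis Suite. Scale: above 0.35 generally sequence-specific binding.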

Sequence	PBM E-score
CATGGTGC	0.0809
GGTTTGAC	0.0178
AGAGGATC	0.024
GCAAAGAA	0.00261
CGAACCAA	-0.0751
GCAGCCAA	0.395
AGAAGCCG	0.399
CCGGCATA	0.0787
GCCACTAA	0.366
CGGCGTCA	0.0965
CCAGCTGC	0.218
CAGTGGTA	0.115
GTGACATA	0.217
TGCACCAA	-0.133
ACTGCTAA	-0.0287
TACCTGAA	0.0937
ACATTTGC	-0.0633
AGGGTTCA	-0.118
CCATTTTA	0.23
GGTTCCAC	0.305
AAACGCCG	0.0308
ATGTGGTC	-0.0553
GGATTCCC	0.418
ATGGAACG	-0.0103
CGGGATGC	0.332

Sequence	PBM E-score
TGATCCCA	0.065
CAAAACGC	0.025
GCACCCAC	0.397
ACAAGATC	0.0465
GTCCTAAA	0.21
AGAGGAAC	0.177
AGATGCCA	0.385
AAGTGGTA	0.176
ACTGGAGC	0.0795
CTCAATCA	0.119
CGCATCCC	0.319
CGCAATTC	0.0283
AGAGCAGC	0.0483
TGCACCCA	0.151
CAGTGATA	0.0897
GCGAAGCC	0.1
AAGGAACG	-0.0671
GCATCAAC	0.15
GGCTTCTA	0.297
AAATCTGC	0.0369
GGAAGGCA	0.0904
AAGAAAGG	-0.125
CCGGCAAG	-0.101
AGAAAAAC	0.134
AGCATCAC	0.00094

Sequence	PBM E-score
AATAGACA	-0.116
CAGGAATG	0.115
CATACGCA	0.0448
ATATATTA	0.0581
ACAGGAAT	0.307
GCGCTTAC	-0.17
GCAACCAC	0.267
AGAAGCCA	0.362
CCATCCTA	0.0473
GCCTGTGA	0.0496
GCTGGACA	-0.0923
CAGGACGA	-0.145
CGACTCCA	0.0419
CCCTCTCA	-0.131
CCACTTCC	0.305
TGGCACAA	-0.0481
GTCAGGTA	0.091
CAGAAGCA	0.0126
CGGGGCCC	0.219
CACTGTAG	-0.115
CCTAGAGG	0.0618
AGCTGCCT	0.32
CTTCCGGA	0.347
AGGCACCC	0.284
GCCAGCGA	-0.0966

Sequence	PBM E-score
AACTACTA	0.288
CGGGCATC	0.282
AATTTACG	0.0625
ATTTAGGG	0.196
TATTTGGA	0.313
AAAAGGAC	0.0425
CGTATAAA	0.32
CCTTTTCA	-0.164
AGTGCTCC	-0.116
CCTGCCTA	0.00507
AGGGTTCC	0.312
AGCTTCCA	0.458
CAAGCTGC	0.149
ACTGCAAG	-0.185
CACTTCCA	0.312
GTAGCTGA	-0.023
AGGCTACC	0.0739
GGGCGCAC	-0.138
AAGCAGGA	0.0293
CCCCACAG	-0.0776
AACGAGGG	0.0827
AATAGAGG	0.297
TGGAACAA	-0.0703
ATGGATCA	-0.201
ACGCAACC	0.121

Sequence	PBM E-score
CCCGGATC	0.256
AAGAATAA	0.0669
ATGGAATG	-0.00503
GATTTCAC	-0.0263
CGACCGAC	0.0935
ATATTTGA	0.0958
ACTTCCGA	0.0686
CCGGGGAA	0.0357
ACAAAGCT	0.0432
TGCAACCA	0.261
AGTCGGAC	-0.093
AGCGCCCA	0.183
CACTTCCC	0.0585
CACAAGAA	0.275
GGGGACCA	0.194
ACGAAGCC	0.428
ACCACTAG	0.267
ATTTCCAA	0.0988
GAGCGACA	-0.0391
AAGGGCTA	-0.138
TGCTTCCA	0.146
AAATCGCA	-0.021
GGCGCCCA	0.398
ATGGAACC	0.294
GACCACAA	0.0254

Sequence	PBM E-score
AAGATGCG	0.198
TAACCTGA	-0.2
ATCCCCCG	0.175
ACTCCCTA	-0.0517
GGTTTGGA	0.115
ACACTGAG	-0.126
GGTTCCCA	0.327
CGGTCTAG	-0.167
AGGGATTC	0.276
AAGAGGAA	0.285
GGGAACGA	-0.0791
ATTCCACA	0.247
CGGAAGGC	0.00052
CAAGCCCC	-0.18
CGGGAAGC	0.317
ATTAAAAC	0.113
GGCTGCTA	0.318
AGTGGCTC	0.218
CGATCCCC	0.111
CCACTACC	0.125
AATAAGAG	0.0844
TCTGCCAA	0.00421
CAAGCTAA	-0.177
CAGGAATA	0.134
ATATACTA	0.174

Sequence	PBM E-score
GCTGGTCA	-0.151
AGAGCGCC	0.0412
AAGGCTGC	0.302
CGGAAGCA	0.0914
GATACGCA	0.247
AACATCGC	-0.031
GTAGTGGA	0.285
AGGCGCAT	0.0287
ATCGAGCG	-0.167
GATGGAAA	0.029
AGATCCCA	0.265
CGGGATAC	0.304
AGAAGAAC	0.13
AGGGATAT	-0.234
GAGTGGCA	-0.0587
CCGGACGG	-0.116
CGCGTCTC	0.301
CATACTGG	0.209
ATTCCTGA	0.299
ACCTATAT	0.194
CTCCGGGA	0.00075
GCAGCAGA	-0.135
